Data reported in PubChem BioAssay (EPA / NIEHS).
Calls of active or inactive are those of the source. How the source made its calls: active means hit-call score of the fitted dose curve at least 0.9, where 1 is the maximum; inactive means score below 0.9.

Key:
[1] = molecular target: Bile acid receptor (Homo sapiens) (UniProt Q96RI1); experiment: ATG_IR1_CIS: Attagene CIS-FACTORIAL HepG2 Assay for human Nuclear Receptor Subfamily 1 Group H Member 4 (NR1H4), IR1 submotif (AID 2282946); details: IR1 reporter transcription, actives raise or lower the signal
Bile acid receptor (Homo sapiens), sequence (Q96RI1 whole entry, looked up): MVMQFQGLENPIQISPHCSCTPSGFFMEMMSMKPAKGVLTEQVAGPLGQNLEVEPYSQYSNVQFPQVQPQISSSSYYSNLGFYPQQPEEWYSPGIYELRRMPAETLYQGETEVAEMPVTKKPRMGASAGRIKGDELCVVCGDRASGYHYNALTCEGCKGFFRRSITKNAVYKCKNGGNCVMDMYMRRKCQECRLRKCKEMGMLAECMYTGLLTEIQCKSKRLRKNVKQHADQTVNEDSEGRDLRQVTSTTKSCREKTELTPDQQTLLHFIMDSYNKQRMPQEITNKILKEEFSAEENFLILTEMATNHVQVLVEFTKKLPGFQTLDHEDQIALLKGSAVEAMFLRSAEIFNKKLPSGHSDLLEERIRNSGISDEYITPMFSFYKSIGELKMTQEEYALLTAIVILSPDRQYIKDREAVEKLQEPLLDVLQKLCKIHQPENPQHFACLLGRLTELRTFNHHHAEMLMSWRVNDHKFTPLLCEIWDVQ
In short: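 Transient MRTU transfection, HepG2; 24 h dosing; RNA → RT-PCR → 6-FAM primer extension → HpaI digest → capillary electrophoresis fluorescence. Gain/loss of signal fitted relative to DMSO.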

[2] = ATG_ISRE_CIS: Attagene CIS-FACTORIAL HepG2 Assay for human Interferon Regulatory Factor 1 (IRF1) binding to an Interferon-Stimulated Response Element (ISRE) (AID 2282948); details: HepG2 ISRE cis-reporter (Attagene), mRNA transcription readout; actives raise or lower the signal
In short: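 Transfected HepG2 (multiple reporter transcription units, cis elements) dosed 24 h. RNA → oligo(dT) RT → PCR → 6-FAM primer extension → HpaI → CE. DMSO = negative control/baseline.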

[3] = ATG_M_32_CIS: Attagene CIS-FACTORIAL HepG2 Assay for M32 Transcription Factor (Internal Marker) (AID 2282949); details: HepG2 Attagene cis-factorial M32 reporter, mRNA; actives raise or lower the signal;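 further: background control marker of the multiplexed CIS panel rather than a real target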
In short: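 Internal background marker read-out: RT-PCR/capillary electrophoresis fluorescence of reporter transcripts from transiently transfected HepG2 cells after 24 h chemical exposure. Activity fitted bidirectionally relative to DMSO negative control.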

[4] = ATG_M_06_CIS: Attagene CIS-FACTORIAL HepG2 Assay for M06 Transcription Factor (Internal Marker) (AID 2282950); details: HepG2 Attagene CIS-FACTORIAL M06 internal marker reporter; actives raise or lower the signal
In short: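 Measured 24 h post-dosing in transiently transfected HepG2 cells, this internal-marker endpoint reports reporter mRNA via RT-PCR with fluorescent primer extension and capillary electrophoresis. DMSO served as negative control and baseline for bidirectional fitting.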

[5] = molecular target: Hypoxia-inducible factor 1-alpha (Homo sapiens) (UniProt Q16665); experiment: ATG_HIF1a_CIS: Attagene CIS-FACTORIAL HepG2 Assay for human Hypoxia Inducible Factor 1 (HIF1A) (AID 2282951); details: HepG2 Attagene cis-factorial HIF1a reporter transcription; actives raise or lower the signal
Hypoxia-inducible factor 1-alpha (Homo sapiens), sequence (Q16665 whole entry, looked up): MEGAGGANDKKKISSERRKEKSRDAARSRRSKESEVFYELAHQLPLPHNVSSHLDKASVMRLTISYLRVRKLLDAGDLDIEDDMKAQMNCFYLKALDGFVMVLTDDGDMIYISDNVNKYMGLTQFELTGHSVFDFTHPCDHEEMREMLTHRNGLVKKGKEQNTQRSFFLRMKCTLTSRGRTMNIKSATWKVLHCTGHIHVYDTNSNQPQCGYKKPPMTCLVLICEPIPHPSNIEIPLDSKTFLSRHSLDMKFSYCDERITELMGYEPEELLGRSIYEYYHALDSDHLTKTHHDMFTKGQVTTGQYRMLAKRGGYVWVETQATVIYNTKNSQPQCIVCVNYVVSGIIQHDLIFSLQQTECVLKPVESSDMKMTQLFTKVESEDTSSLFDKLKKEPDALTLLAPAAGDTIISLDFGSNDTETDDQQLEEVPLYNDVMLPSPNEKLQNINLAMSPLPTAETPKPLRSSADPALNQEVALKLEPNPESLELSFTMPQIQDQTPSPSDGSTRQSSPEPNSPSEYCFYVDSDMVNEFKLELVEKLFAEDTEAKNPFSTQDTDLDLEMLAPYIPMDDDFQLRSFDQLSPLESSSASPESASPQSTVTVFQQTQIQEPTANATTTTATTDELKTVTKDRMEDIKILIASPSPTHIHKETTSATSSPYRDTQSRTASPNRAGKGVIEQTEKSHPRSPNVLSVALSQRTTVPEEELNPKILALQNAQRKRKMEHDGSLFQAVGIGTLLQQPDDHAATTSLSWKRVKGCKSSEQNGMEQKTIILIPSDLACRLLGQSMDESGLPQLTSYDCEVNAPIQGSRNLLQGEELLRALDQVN
In short: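 HepG2 cells transiently transfected with multiple cis-regulated reporter transcription units measure endogenous transcription factor activity. After 24 h exposure, reporter mRNA is quantified by RT-PCR with 6-FAM labelling, HpaI digestion and capillary electrophoresis. Bidirectional fitting against DMSO.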

[6] = molecular target: Hepatocyte nuclear factor 6 (Homo sapiens) (UniProt Q9UBC0); experiment: ATG_HNF6_CIS: Attagene CIS-FACTORIAL HepG2 Assay for human Hepatocyte Nuclear Factor 6 (HNF6) (AID 2282952); details: HepG2 Attagene cis-factorial HNF6 reporter transcription; actives raise or lower the signal
Hepatocyte nuclear factor 6 (Homo sapiens), sequence (Q9UBC0 whole entry, looked up): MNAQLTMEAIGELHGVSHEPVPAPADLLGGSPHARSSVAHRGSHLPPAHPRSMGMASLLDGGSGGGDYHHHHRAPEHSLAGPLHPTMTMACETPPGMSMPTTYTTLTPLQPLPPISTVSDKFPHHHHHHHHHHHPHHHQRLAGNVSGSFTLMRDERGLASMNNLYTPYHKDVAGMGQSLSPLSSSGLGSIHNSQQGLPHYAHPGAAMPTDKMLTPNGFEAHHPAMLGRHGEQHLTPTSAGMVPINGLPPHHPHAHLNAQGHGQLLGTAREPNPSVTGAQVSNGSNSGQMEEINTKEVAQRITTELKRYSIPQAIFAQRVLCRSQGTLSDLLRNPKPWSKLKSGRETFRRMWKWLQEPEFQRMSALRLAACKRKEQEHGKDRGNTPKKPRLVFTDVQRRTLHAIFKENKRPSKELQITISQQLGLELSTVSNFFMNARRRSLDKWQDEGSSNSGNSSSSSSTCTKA
In short: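 Multiplexed mRNA reporter assay in transfected HepG2; 24 h dosing; RT-PCR plus capillary electrophoresis fluorescence; DMSO-referenced bidirectional curve fitting.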

[7] = molecular target: Heat shock factor protein 1 (Homo sapiens) (UniProt Q00613); experiment: ATG_HSE_CIS: Attagene CIS-FACTORIAL HepG2 Assay for human Heat Shock Transcription Factor 1 (HSE) (AID 2282953); details: HepG2 HSE cis-reporter, Attagene RNA transcription; actives raise or lower the signal
Heat shock factor protein 1 (Homo sapiens), sequence (Q00613 whole entry, looked up): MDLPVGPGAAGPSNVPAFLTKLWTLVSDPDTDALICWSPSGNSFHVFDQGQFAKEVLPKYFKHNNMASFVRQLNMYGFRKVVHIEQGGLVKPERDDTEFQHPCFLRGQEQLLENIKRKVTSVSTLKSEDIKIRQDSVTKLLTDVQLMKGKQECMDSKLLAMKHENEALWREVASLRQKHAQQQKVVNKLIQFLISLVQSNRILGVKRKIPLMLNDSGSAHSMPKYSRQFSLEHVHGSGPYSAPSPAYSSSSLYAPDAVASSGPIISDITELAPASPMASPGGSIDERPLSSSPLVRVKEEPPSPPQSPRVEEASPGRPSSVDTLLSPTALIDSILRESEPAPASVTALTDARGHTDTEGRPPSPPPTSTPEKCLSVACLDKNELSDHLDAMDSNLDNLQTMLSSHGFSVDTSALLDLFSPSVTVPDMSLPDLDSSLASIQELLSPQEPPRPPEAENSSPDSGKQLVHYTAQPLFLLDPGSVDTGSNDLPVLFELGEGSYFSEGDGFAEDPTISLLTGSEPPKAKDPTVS
In short: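 Reporter mRNA induction in HepG2 is measured 24 h after dosing, using transiently transfected multiplexed cis-regulated reporter units. Signal comes from capillary electrophoresis of labelled RT-PCR products, with DMSO as negative control.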

[8] = ATG_MRE_CIS: Attagene CIS-FACTORIAL HepG2 Assay for human Metal Responsive Element (MRE) (AID 2282954); details: HepG2 MRE cis-reporter transcription, Attagene multiplex; actives raise or lower the signal
In short: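 HepG2 cells transiently transfected with multiple cis-element reporter units measure endogenous MTF1-driven transcription. After 24 h compound exposure, reporter mRNA is quantified by RT-PCR with 6-FAM labelling, HpaI digestion and capillary electrophoresis; bidirectional fits versus DMSO.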

[9] = ATG_GRE_CIS: Attagene CIS-FACTORIAL HepG2 Assay for human Glucocorticoid Response Elements (GRE) (AID 2282947); details: HepG2 GRE cis-reporter, Attagene multiplex mRNA; actives raise or lower the signal
In short: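 HepG2 cells transiently transfected with multiple cis-promoter reporter units measure endogenous TF activity; 24 h compound exposure. Reporter mRNA quantified by RT-PCR, FAM labelling, HpaI digestion and capillary electrophoresis; bidirectional fit vs DMSO baseline.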

[10] = ATG_PBREM_CIS: Attagene CIS-FACTORIAL HepG2 Assay for human Phenobarbital-responsive Enhancer Module (PBREM) (AID 2282955); details: HepG2 PBREM cis-reporter, Attagene multiplexed transcription; actives raise or lower the signal
In short: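 HepG2 cells transiently transfected with multiple cis-regulated reporter units measure endogenous transcription factor activity; 24 h compound exposure. Reporter mRNA quantified by RT-PCR, fluorescent labelling, HpaI digestion and capillary electrophoresis; bidirectional fit versus DMSO.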

Measured: AC50

CC(C)COC(=O)CCCCC(=O)OCC(C)C
inactive: [1] | [2] | [3] | [4] | [5] | [6] | [7] | [8]

N[C@@H](Cc1c[nH]c2ccccc12)C(=O)O
inactive: [9] | [2] | [3] | [4] | [6] | [7] | [8]
active: [5] 27.3 µM

CC(=O)OC1CC(C)OC(C)O1 (stereo not given)
inactive: [1] | [9] | [4] | [5] | [6] | [8]

CC(=O)[C@@]1(O)CC[C@H]2[C@@H]3CCC4=CC(=O)CC[C@]4(C)[C@H]3CC[C@@]21C
inactive: [9] | [2] | [3] | [4] | [6] | [7] | [8]

O=C(O)c1[nH]n(-c2ccc(S(=O)(=O)O)cc2)c(=O)c1N=Nc1ccc(S(=O)(=O)O)cc1
inactive: [1] | [2] | [4] | [5] | [6] | [7] | [8]

C=CCCCCCCCCCCCC
inactive: [1] | [9] | [4] | [5] | [6] | [7] | [8]

O=C(O)c1cccnc1
inactive: [1] | [2] | [3] | [4] | [5] | [7] | [8]

Cc1c(C)c2c(c(C)c1O)CCC(C)(COc1ccc(CC3SC(=O)NC3=O)cc1)O2 (stereo not given)
inactive: [1] | [4] | [5] | [6]
active: [8] 17.4 µM

Nc1nc(Cl)nc2c1ncn2[C@H]1C[C@H](O)[C@@H](CO)O1
inactive: [1] | [9] | [4] | [6] | [7] | [8]

Cn1cnc2c1c(=O)[nH]c(=O)n2C
inactive: [1] | [9] | [3] | [4] | [6] | [7] | [8] | [10]

Cc1cn([C@H]2C=C[C@@H](CO)O2)c(=O)[nH]c1=O
inactive: [1] | [4] | [6] | [7] | [8] | [10]

CN(C)C(=O)NC1(c2ccccc2)CCN(CC[C@@]2(c3ccc(F)c(F)c3)CN(C(=O)c3ccccc3)CCO2)CC1
active: [5] 47.9 µM | [8] 57.9 µM
inactive: [1] | [9] | [4] | [6] | [7]

C#CC(O)C(CC)CCCC (stereo not given)
active: [6] 144 µM
inactive: [9] | [2] | [4] | [5] | [7] | [8]

CCCCCCCCCCCCCCCCO
inactive: [9] | [2] | [3] | [4] | [5] | [6] | [7] | [8]

CC1=C(C)S(=O)(=O)CCS1(=O)=O
inactive: [9] | [2] | [3] | [4] | [5] | [6] | [7] | [8]

Cc1ccc(C(C)(C)C)c(O)c1
active: [2] 138 µM | [8] 145 µM
inactive: [1] | [4] | [5] | [6] | [7]

NC=O
inactive: [1] | [4] | [5] | [6] | [7] | [8]

O=C1CCCCC1
inactive: [9] | [2] | [4] | [5] | [6] | [7] | [8]

COC(=O)CCCC(=O)OC
inactive: [1] | [9] | [4] | [5] | [6] | [7] | [8]

CCc1cc(C2=C(C(=O)O)N(c3ccccc3C(F)(F)F)S(=O)(=O)c3ccccc32)cc2c1OCO2
active: [2] 149 µM | [7] 154 µM | [8] 58.5 µM
inactive: [9] | [3] | [4] | [5] | [6]

O=C1NC(=O)C(c2ccccc2)(c2ccccc2)N1
inactive: [9] | [2] | [4] | [6] | [7] | [8]

CCOCCOCCO
inactive: [9] | [3] | [4] | [5] | [6] | [7] | [8]

O=Cc1ccccc1C=O
active: [5] 26.2 µM
inactive: [9] | [3] | [4] | [6] | [7] | [8]
